HPGD block = HPGD (human) dehydrogenase inhibition. purified HPGD, NADH fluorescence kinetic, PGE2 substrate. Potency, µM, for the others: at the top dose activity change, negative = inhibition, usual class: inhibitors. actives 4.3% (n = 150,000). AID 894; active means well fitted inhibition curve with a large enough effect, not every such curve was filed as active; inconclusive means small, poorly fitted or top-dose-only effect, or another doubt; inactive means no such curve, though single readings can be large or run the other way; further: potency means the concentration at half of the fitted maximal effect; on the % scale 0 is the no-effect control and ±100 the full control effect
Target sequence (P15428 whole entry, looked up): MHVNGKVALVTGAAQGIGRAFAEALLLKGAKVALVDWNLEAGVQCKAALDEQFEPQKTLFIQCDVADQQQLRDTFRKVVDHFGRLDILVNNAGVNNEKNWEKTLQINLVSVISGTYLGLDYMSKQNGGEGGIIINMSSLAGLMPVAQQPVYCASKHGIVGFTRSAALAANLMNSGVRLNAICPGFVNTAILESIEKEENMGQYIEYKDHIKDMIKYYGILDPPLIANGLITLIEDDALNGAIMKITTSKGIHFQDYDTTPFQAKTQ
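20 nM HPGD preincubated 15 min at room temperature with compound in 50 mM Tris-HCl pH 8, 0.01% Tween 20. Started with 1 mM NAD+ and 30 uM prostaglandin E2; NADH fluorescence (360/450 nm) read 5 times over 30-s intervals, last minus first.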
HTT aggregate = reduces HttQ103-GFP aggregates in PC12 cells; PC12 HttQ103-GFP aggregates, Acumen cytometry, 40 h; Potency, µM (doses to about 46.1 µM), inactives show at the top dose activity change, negative = inhibition, most hits filed as inhibitors; actives 1.1% (n = 220,000); AID 1688; further: potency means the concentration at half of the fitted maximal effect; on the % scale 0 is the no-effect control and ±100 the full control effect; nearly all actives have a fitted effect of over 60% in size
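Huntingtin Q103 exon 1–GFP aggregates in induced PC12 cells (100 nM tebufenozide) were quantified by cytometry from lysates, with compounds dosed in titration.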
PNC assembly inh = inhibitors of perinucleolar compartment assembly | actives 3.1% (n = 140,000) | PC3M PTB-GFP, PNC prevalence imaging, 16 h; active compounds read low | activity change (PNC), negative = inhibition, % at 10 µM;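 active means readout at or below -70, meaning at least 70% loss of cells showing the perinucleolar compartment, a nuclear body marking cancer cells; inconclusive means readout between -30 and a set limit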;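 further: plate controls were DMSO wells for no effect and camptothecin positive control wells for full effect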
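PC3M cells stably expressing PTB-GFP, 750–1000 cells/well, treated 16 h at 37 °C with compound (23 nl of library stock), in duplicate. After paraformaldehyde fixation and Hoechst stain, imaged at 20x; PNC prevalence scored by image analysis.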
CBFb RUNX1 block = inhibitors of human CBF-beta and RUNX1 interaction | AlphaScreen CBFb-His/RUNX1-biotin binding, biochemical | Q01196+Q13951 | 230,000 tested, under 10 active | Potency, µM (highest dose often 59.8 µM), for the others: at the highest dose activity, negative = inhibition, actives largely listed as inhibitors; further: % of control where 0% means no effect
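AlphaScreen binding: CBFb-His and RUNX1-biotin (30 nM each) preincubated 20 min, compound added for 15 min, then nickel and streptavidin beads for 90 min, all at room temperature. Disruption of the interaction by any mechanism counts as activity.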
HTT cytoprotect = Huntington cell model cytoprotection by ATP luminescence; Potency, µM (top dose mostly 56.4 µM), without a hit: cytoprotection (ATP increase), hits mostly activators; PC12 HTT-Q103 induced, cytoprotection, ATP luminescence, 40 h; actives 0.14% (n = 230,000); further: potency means the concentration at half of the fitted maximal effect; % of control where 0% means no effect; nearly all actives have a fitted effect of over 45% in size
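ATP quantification (ATPlite) reports survival of PC12 cells in which tebufenozide, 100 nM final, switches on Htt exon 1 with 103 glutamines linked to GFP; compounds are titrated.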
ALDH1A1 inh = inhibitors of human aldehyde dehydrogenase 1A1; P00352; Purified ALDH1A1, NADH fluorescence, propionaldehyde substrate; Potency, µM (doses to about 75.3 µM), inactives show at the highest dose activity, negative = inhibition, most hits filed as inhibitors; actives 7.3% (n = 220,000); AID 1030; active means well fitted inhibition curve with a large enough effect, not every such curve was filed as active; inconclusive means small, poorly fitted or top-dose-only effect, or another doubt; inactive means no such curve, though single readings can be large or run the other way;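 further: potency means the concentration at half of the fitted maximal effect; plate controls were no enzyme wells and a reference inhibitor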
Target sequence (P00352 whole entry, looked up): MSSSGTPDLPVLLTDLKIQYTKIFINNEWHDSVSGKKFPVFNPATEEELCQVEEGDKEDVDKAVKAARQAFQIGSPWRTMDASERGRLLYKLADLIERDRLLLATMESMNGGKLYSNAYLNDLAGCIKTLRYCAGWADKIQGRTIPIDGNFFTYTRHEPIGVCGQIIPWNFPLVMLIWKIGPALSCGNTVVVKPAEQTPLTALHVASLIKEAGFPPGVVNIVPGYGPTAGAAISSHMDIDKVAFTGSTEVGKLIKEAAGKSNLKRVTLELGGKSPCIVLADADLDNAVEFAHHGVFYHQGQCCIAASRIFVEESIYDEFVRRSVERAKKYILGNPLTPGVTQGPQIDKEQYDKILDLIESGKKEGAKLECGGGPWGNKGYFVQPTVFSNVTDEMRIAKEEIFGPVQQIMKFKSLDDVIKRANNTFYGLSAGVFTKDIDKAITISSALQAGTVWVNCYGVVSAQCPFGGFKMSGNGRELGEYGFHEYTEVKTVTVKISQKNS
Starred values were filed as active, the others as inactive; ? = inconclusive; / = no result given; [ ] = another dose, or the depositor's remark. Hits are enriched below; roughly 11% of the tested compounds scored in any of these assays. Unless noted, the call rests on the fitted dose curve; in most records, active means well fitted curve in the direction sought with a large enough effect; inconclusive means small, poorly fitted or top-dose-only effect, or another doubt; inactive means no such curve, though single readings can be large; an effect the other way counts as inactive or inconclusive.

SMILES	HPGD block	HTT aggregate	PNC assembly inh	CBFb RUNX1 block	HTT cytoprotect	ALDH1A1 inh
CCc1ccc2oc(-c3cc(N)cc(C)c3O)nc2c1	-5%	29%[9.22 µM]	-107*	-10%	-49%	?
CC(C)(C)N1C(=O)c2ccc(C(=O)Nc3nccs3)cc2C1=O	-3%	-15%	33	-2%	-14%	?
Nc1nnc(Cc2ccc(Cl)cc2)s1	-8%	-7%	?	4%	-4%	?
Cc1cc(O)ccc1Nc1nc(-c2sc(N)nc2C)cs1	16µM*	-23%	9	?	9%[0.074 µM]	8.9µM*
CCOC(=O)c1c(C)n(C)c2ccc(OC)c(NC(=O)CN3CCN(C(=O)c4ccco4)CC3)c12	-10%	0%	-11	3%	-3%	7.9µM*
Cc1cc(C)n2nc(SCc3nc4ccccc4[nH]3)nc2n1	-15%	7%	?	15%	-6%	0%
CCOc1nnc(C)c2c(C)n(-c3cccc(OC)c3)nc12	-7%	7%	-106*	1%	17%	4%
Cc1ccc2c(c1)nnn2C1CCN(C(=O)C2CCCCC2)CC1	-5%	-16%	?	3%	-3%	7.9µM*
O=C(O)CCC(=O)Nc1ccc(N2CCCCCC2)cc1	-16%	-23%	16	-1%	-28%	11µM*
CC(C)Cn1c(O)c(N=NC(=O)c2cccc(S(=O)(=O)N3CCCCC3)c2)c2ccccc21	-12%	?	4	-2%	1%[10 µM]	3.5µM*
C=CC1=C2C=C(C3CC3)N(CCCOC(C)C)C=C2C(=O)C(C)(OC(=O)c2ccco2)C1=O (stereo not drawn)	-7%	/	/	-1%[13.1 µM]	-24%[10 µM]	13%[13.5 µM]
O=S(=O)(c1ccc(Cl)cc1)N1CCC2(CC1)CO2	/	19%	/	9%	30%[10 µM]	-7%
O=C(CN1C(=O)CCC1=O)Nc1ccc(Br)cc1	-17%	-15%[9.22 µM]	9	-7%	-3%	2.5µM*
CC1(C)CC(=O)C(=Cc2cn(CCC#N)nc2-c2ccc(Cl)cc2)C(=O)C1	16µM*	-19%	0	-5%	16%[10 µM]	-6%
CN(C)C(=O)c1ccc(-c2ccc3ncnc(N4CCNCC4)c3c2)cc1	/	/	/	/	-57%	-17%
Cc1ccc(C)c(Cn2nnc3c(=O)[nH]c(C4CCN(C(=O)c5cccs5)CC4)nc32)c1	0.56µM*	?	22	-26%	-11%[10 µM]	-15%
O=C(c1cc2ncc(Br)cn2n1)N1CCOCC1	22µM*	-1%	-5	3%	-3%[10 µM]	3%
CCNC(=O)/C(=C/c1ccco1)NC(=O)/C=C/c1ccccc1	18µM*	5%	-17	-3%	-5%	?
CCO[C@H]1OC(C(=O)NCc2ccccc2)=C[C@@H](c2ccc3c(c2)OCO3)[C@@H]1CCCO	/	-2%[9.22 µM]	/	5%	20%[10 µM]	8%
O=C(CSc1nc2ccccc2s1)Nc1nccs1	-5%	20µM*	41	-1%	3%	2%
O=C(CCCCCCN1C(=O)c2ccccc2C1=O)NC1CCCCC1	4.5µM*	-4%	2	5%	4%[1.9 µM]	-3%
CN(C)S(=O)(=O)c1ccc(Cl)c(NC(=O)COC(=O)c2ccc(O)cc2)c1	/	13%	/	8%	7%[10 µM]	?
O=C(Nc1ccc(NC(=O)C23CC4CC(CC(C4)C2)C3)cn1)c1ccco1	-12%	-4%	-5	8%	-19%	?
CCc1ccc(NC(=O)C(=O)NCCN2CCN(S(C)(=O)=O)CC2)cc1	/	/	/	5%	/	-1%
N[C@@H](Cc1cc(CP(=O)(O)O)cc(-c2ccccc2Cl)c1)C(=O)O	-18%	/	/	-8%	32µM*	0%
SMILES	HPGD block	HTT aggregate	PNC assembly inh	CBFb RUNX1 block	HTT cytoprotect	ALDH1A1 inh
O=C(NC(=S)NCCC1=CCCCC1)c1ccccc1Br	/	9%[9.22 µM]	/	-4%	1%[10 µM]	7.1µM*
O=C(OC1C[C@@H]2CC3C[C@H](C1)N2CC3=O)c1c[nH]c2ccccc12 (stereo partly drawn)	/	-14%	/	/	-30%	/
COC(=O)c1cc(OC)c(OC)cc1N=CC1=C(O)CC(C)(C)CC1=O	?	14%	5	4%	-2%	1µM*
CC(=O)C1=C(c2ccc(Br)cc2)C(=O)c2ccccc2C1=O	-6%	5µM*	?	-11%	-82%[10 µM]	-2%
CCOC(=O)N1CCN(C(=O)CN(C2CCCCC2)S(=O)(=O)c2ccc(C)cc2)CC1	1%	4%	?	11%	6%	7.1µM*
O=C(/C=C/c1ccco1)c1ccc(NC(=O)C23CC4CC(CC(C4)C2)C3)cc1	?	14%	44	-5%	-17%[10 µM]	25µM*
Cc1cccc(Cn2c(O)c(N=NC(=S)Nc3ccccc3F)c3ccccc32)c1	/	-24%	/	-9%	-12%	?
COc1ccc(CNC(=O)COC(=O)Cc2ccc(Cl)cc2Cl)cc1	-18%	0.56µM*	28	-7%	-87%[1.9 µM]	?
COC(=O)[C@@]1(Cc2ccc(OC)cc2)[C@H]2c3cc(C(=O)N4CCCC4)n(Cc4ccc(O)c(OC)c4)c3C[C@H]2CN1C(=O)c1ccccc1	-8%	/	/	-13%	-45%	7%
Cc1cc(C)n(C(=O)CNC(=O)COc2ccccc2)n1	32µM*	7%	-9	2%	-28%	11%
Cc1ccccc1N1CCN(S(=O)(=O)N(C)C)CC1	/	0%	/	18%	/	4%
O=S(=O)(c1cccc(C(F)(F)F)c1)N1c2ccccc2-n2cccc2[C@H]1c1cccnc1	-24%	/	/	/	11%[10 µM]	-4%[13.5 µM]
CC(C)C(=O)NC(=S)N1CCc2ccccc21	-13%	-3%	5	-1%	/	-5%
O=C1OC2(CCCCC2)OC(=O)C1=CNc1ccc2c(c1)OCO2	-14%	15%	17	0%	-18%[0.074 µM]	0.89µM*
CCOC(=O)N1CCN(C(=O)CCl)CC1	/	?	/	5%	-196%	0.56µM*
Cc1ccc(C)c(N2CCN(C(c3ccncc3)c3nnnn3Cc3ccccc3)CC2)c1 (stereo not drawn)	?	-14%	-6	10%	-11%	13µM*
O=C(COc1ccc([N+](=O)[O-])cc1)NNC(=S)NC(=O)c1ccc(Br)cc1	/	-4%	/	4%	7%	8.9µM*
CC[C@H](C)[C@H](NC(=O)[C@H](Cc1ccc(O)cc1)NC(=O)[C@@H](NC(=O)[C@H](CCCN=C(N)N)NC(=O)[C@@H](N)CC(=O)O)C(C)C)C(=O)N[C@@H](Cc1cnc[nH]1)C(=O)N1CCC[C@H]1C(=O)N[C@@H](Cc1ccccc1)C(=O)N[C@@H](Cc1cnc[nH]1)C(=O)N[C@@H](CC(C)C)C(=O)O	/	/	/	20%	/	/
O=C(Cc1ccccc1)NC1CCN(Cc2ccccc2)CC1	/	10%	/	7%	-17%	13%
Cc1ccc(NC(=O)CSCc2nc3c(nnn3Cc3ccc(F)cc3)c(=O)[nH]2)c(C)c1	/	8%[9.22 µM]	/	-2%	0%[10 µM]	7%
Cc1noc(C)c1C(=O)N1CCN(c2ccc(OCc3ccccc3)cc2)CC1	/	31%[9.22 µM]	/	6%	-1%[10 µM]	/

Source: PubChem BioAssay
